# Bioassay records deposited in PubChem BioAssay by National Center for Advancing Translational Sciences (NCATS).
# KB-3-1 tox: kills parental KB-3-1 adenocarcinoma cells; Potency, µM (top dose mostly 46.1 µM), most hits filed as cytotoxic; KB-3-1 viability, CellTiter-Glo ATP luminescence, 72 h; hit rate 1.4% among 400,000; further: nearly all actives have a fitted effect of over 60% in size
#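 Using CellTiter-Glo luminescence, growth of non-resistant KB-3-1 adenocarcinoma cells is assessed 72 h after pin-tool compound addition at 37 °C. Normalized responses across the concentration series yield fitted curves.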
# HT1080 IDH1KD tx: HT-1080 IDH1 knockdown cell toxicity (counter line); AID 686971; hit rate 2% among 360,000; HT-1080 IDH1 knockdown viability, ATP luminescence, 48 h; Potency, µM (titrated, usually from 46.1 µM), for the others: at the highest dose activity, negative = toxicity, usual class: cytotoxic;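 further: 0% = DMSO wells and -100% = cell-free medium wells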
#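 In this qHTS, HT-1080 cells depleted of IDH1 are exposed for 48 h at 37 °C to compound titrations. Toxicity is scored from CellTiter-Glo luminescence, with DMSO as full viability and medium alone as none.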
# HT1080-NT tox: kills 2HG-producing HT-1080-NT fibrosarcoma cells; HT-1080-NT fibrosarcoma viability, CellTiter-Glo ATP luminescence, 48 h; Potency, µM (titrated, usually from 46.1 µM), inactives show top-dose activity, negative = less viability, actives largely listed as cytotoxic; hit rate 1.6% among 360,000; AID 686970;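 further: NT is the 2HG producing partner of a matched IDH1 knockdown line; 0% = DMSO-treated cells and -100% = media-only wells without cells; nearly all actives have a fitted effect of over 55% in size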
#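 HT-1080-NT fibrosarcoma cells (2HG-overproducing), 750 cells/well in RPMI with 5% FBS, dosed after 2 h and incubated 48 h at 37C. CellTiter-Glo luminescence normalized to DMSO and no-cell wells; concentration-response curves fitted and classed.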
# KB-V1 MDR tox: KB-V1 MDR subline cytotoxicity; KB-V1 MDR cells viability, CellTiter-Glo, 72 h; Potency, µM (titrated, usually from 46.1 µM), most hits filed as cytotoxic; hit rate 3.4% among 400,000; AID 1347076; further: nearly all actives have a fitted effect of over 60% in size
#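 Following 72 h at 37 degrees C with compound, KB-V1 cell viability was read by CellTiter-Glo luminescence, medium being phenol-red-free DMEM plus 10% FBS; concentration-response parameters came from normalized, curve-fitted qHTS data.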
# TDP1 cell CPT: growth inhibition of DT40 Tdp1-/-;hTDP1 cells with camptothecin (screen for TDP1 inhibitors). hit rate 12% among 420,000. Potency, µM (top dose mostly 46.2 µM), without a hit: at the top dose activity change, negative = growth inhibition, most hits filed as inhibitors. AID 686979. chicken DT40 Tdp1-/-;hTDP1 cells + 20 nM CPT, ATP luminescence, 48 h; further: nearly all actives have a fitted effect of over 55% in size
#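 Cell growth measured by CellTiter-Glo luminescence after a minimum 48 h, 37 C compound exposure with 20 nM CPT in Tdp1-knockout DT40 cells stably expressing hTDP1, seeded 400/well; qHTS titration format.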
# DT40 TDP1 no CPT: qHTS for Inhibitors of human tyrosyl-DNA phosphodiesterase 1 (TDP1): qHTS in cells in absence of CPT; DT40 Tdp1-/- hTDP1 cells, no CPT, ATP luminescence, 48 h; Potency, µM (series often up to 46.2 µM), without a hit: at the top dose activity change, negative = growth inhibition, hits mostly inhibitors; hit rate 15% among 420,000; further: nearly all actives have a fitted effect of over 55% in size
#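 Readout: luminescence from CellTiter-Glo after 30 min in the dark at RT. Cells: DT40 Tdp1-/- with stable hTDP1, 400/well. Exposure: compounds alone, ≥48 hr, 37 °C.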
# * hit, by the source's call; i = inactive; u = inconclusive; x = no result shown; ! = not active in a repeat; [ ] = remark or other dose. Sampled rows, rich in hits. Any-hit rate of the full collection: about 19%. The call rests on the fitted dose curve; in most records, active means well fitted curve in the direction sought with a large enough effect; inconclusive means small, poorly fitted or top-dose-only effect, or another doubt; inactive means no such curve, though single readings can be large; an effect the other way counts as inactive or inconclusive. Unless noted, on the % scale 0 is the no-effect control and ±100 the full control effect; potency means the concentration at half of the fitted maximal effect.
SMILES,KB-3-1 tox,HT1080 IDH1KD tx,HT1080-NT tox,KB-V1 MDR tox,TDP1 cell CPT,DT40 TDP1 no CPT
COc1ccccc1/C(O)=C(\C#N)c1nc2ccccc2[nH]1,i,-3%,5%,i,8%,-28%
COc1cccc(C(=O)Nc2nc3nc(C)c(Cc4ccccc4)c(=O)n3[nH]2)c1,x,x,x,x,-24%,u
Cc1cc(Br)c(OCc2ccc(C(=O)N/N=C/c3ccc[nH]3)cc2)c(Br)c1,2.6µM*,1µM*,0.82µM*,u,u,u
CCCCN(C(=O)C1CCC(CNS(=O)(=O)c2cccc3nsnc23)CC1)c1ccccc1 (stereo not given),u,x,x,u,u,21µM*
Cc1ccc(C)c(Cn2c3ccccc3c3cnn(CC(=O)NCCc4ccccc4)c(=O)c32)c1,i,x,x,i,u,-21%
COc1ccc(CNCc2ccccc2)cc1COc1ccc(NC(C)=O)cc1,x,2%,-3%,x,8.9µM*,10µM*
CCS(=O)(=O)N1CCN=C1SCc1ccccc1,i,-1%,1%,i,-1%,1%
CC(C)/C=C/C(=O)N1CCC(N2CCC(C(=O)N3CCOCC3)CC2)CC1,i,8%,1%,i,-3%,-2%
COc1ccc(NC(=O)CC2C(=O)N(c3ccccc3)C(=O)N2Cc2cccnc2)cc1 (stereo not given),x,x,x,x,-8%,-21%
CCn1c2ccccc2c2cc(/C=N/O)ccc21,i,-6%,-10%,12µM*,u,u
COc1cc(C2C=C(C34CC5CC(CC(C5)C3)C4)NC(=S)N2)cc(OC)c1OC (stereo not given),u,-26%,-19%,u,u,5.8µM*
Nn1cnnc1N/N=C\c1ccc(-c2ccccc2[N+](=O)[O-])o1,7.3µM*,-24%,-23%,2.1µM*,u,-30%
Cc1ccc(Cn2c(Sc3nnc(C)s3)nc3c2c(=O)[nH]c(=O)n3C)cc1,i,2%,13%,i,u,23µM*
CCCCCCCCCCCCCCCC(=O)OCC1OC(n2ccc(N)nc2=O)C(O)C1O (stereo not given),i,-11%,-1%,i,0.52µM*,0.65µM*
O=C(N/N=C/c1ccccc1C(=O)O)c1ccccc1Br,i,-2%,18%,i,19%,-3%
CCOC(=O)c1cnc(SCC(=O)Nc2cc(OC)cc(OC)c2)nc1N,u,u,-28%,2.3µM*,8.2µM*,8.2µM*
Cc1cccc(-n2ncc3c(NCCCO)ncnc32)c1,i,2%,-9%,i,-1%,-8%
COc1ccccc1Nc1nc(-c2ccc3c(c2)NC(=O)CO3)cs1,u,u,u,i,23µM*,18µM*
Cc1ccc(C)c(C(=O)CCC(=O)N2CCN(c3cccc(C(F)(F)F)c3)CC2)c1,i,-11%,-1%[9.24 µM],i,15µM*,12µM*
CCc1ccc(C2CC(=O)Nc3cc4c(cc32)OCO4)cc1 (stereo not given),i,x,x,i,-18%,u
COc1ccc(OC)c(CNc2nc3ccccc3n2CCN2CCCCC2)c1,u,u,u,4.1µM*,u,u
CC1CCN(CC(O)COc2ccc(OCC(O)CN3CCC(C)CC3)cc2)CC1 (stereo not given),i,5%,0%,i,u,u
CCOC(=O)c1sc(NC(=O)CSc2nc3c(cc2C#N)CCCCCC3)c(C#N)c1C,i,-6%,0%[9.24 µM],u,16µM*,26µM*
CC(C)(Cc1c[nH]c2ccccc12)NCC(O)COc1ccccc1C#N (stereo not given),x,x,x,x,21µM*,24µM*
COc1ccccc1/C=C(\NC(=O)c1ccccc1)C(=O)NCc1ccco1,i,6%,25%,i,u,-9%
SMILES,KB-3-1 tox,HT1080 IDH1KD tx,HT1080-NT tox,KB-V1 MDR tox,TDP1 cell CPT,DT40 TDP1 no CPT
O=C(Nc1ccc(Cl)c(C(F)(F)F)c1)C(Cc1ccccc1)NS(=O)(=O)c1ccc(Br)s1 (stereo not given),i,x,x,i,-9%,-22%
CC(C)C[C@@H](CN1CCC[C@@H]1CN1C(=O)C(=O)NC[C@@H]1Cc1ccccc1)N1C[C@H](Cc2ccc(O)cc2)N(CC2CCCCC2)C(=O)C1=O,u,-9%,-3%,u,u,u
O=C1N/C(=C\c2ccccc2)c2ccccc21,i,u,u,u,21µM*,23µM*
Cn1cnnc1SCC(=O)Nc1sc2c(c1C#N)CCCCC2,i,7%,5%,i,-14%,u
CCOC(=O)c1ccc(N2C(=O)c3n[nH]c(-c4cccs4)c3C2c2ccc(C)cc2)cc1 (stereo not given),i,x,x,i,1%,-2%
CCc1ccc(NC(=S)N(CCOC)C2CCN(C(C)=O)CC2)cc1,i,1%,0%,i,-7%,-8%
O=C1CCc2cc(S(=O)(=O)NCCC(=O)NC3CCCCC3)ccc2N1,i,19%,0%,u,7%,22%
CC(Cc1cccc(C(F)(F)F)c1)NCCOC(=O)c1ccccc1 (stereo not given),i,3%,11%,i,u,18µM*!
COc1ccccc1NC(=O)Cn1nc2c3cc(F)ccc3n(Cc3cccc(C)c3)cc-2c1=O,i,x,x,i,0%,19%
CCC1=NN(C(=O)CCc2ccccc2)C(O)(C(F)(F)F)C1 (stereo not given),i,u,-3%,i,1%,-16%
Cc1ccc2ccc(C(Nc3ccccn3)c3ccccc3)c(O)c2n1 (stereo not given),i,-22%,-30%,u,23µM*,18µM*
Cc1cccn2c(=O)c3cc(C(=O)NC4CCCCC4)n(C)c3nc12,u,3%,20%,u,4.6µM*,3.3µM*
Cc1c(C(=O)N(Cc2nnc(-c3ccccc3Cl)o2)C2CC2)oc2ccccc12,i,-12%,-10%,u,16µM*,u
